This is an account of results in PubChem BioAssay AID652017 (The Scripps Research Institute Molecular Screening Center, 2013).

Screen size: about 370,000 compounds; about 3,800 (1%) were called active. Rule as the data show it: active = activation above about 7.8%; inactive = the rest. The full list was thinned out, with actives kept by preference.

A short description of this experiment: SMARCA2 (BRM) function activators, primary screen, cell-based, luminescence, high throughput (AID 652017).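 Also: 0% = vehicle wells and 100% = reference activator wells.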 Particulars: MG213 cells, MMTV-luciferase reporter, dexamethasone, overnight; at 9.1 µM; active compounds read high.
As to `Cc1cnc(C(=O)N2CCCC(C(=O)c3ccc(C(F)(F)F)cc3)C2)cn1` (stereo not given), the activation was 1.89% (inactive).
`CCOC(=O)N1CCN(Cc2nc3cc(NC(=O)CC)ccc3n2CC)CC1`: the activation was -1.94% (inactive).
With `COc1ccc(CSc2nnc(SCC(=O)Nc3ccccc3C(F)(F)F)s2)cc1` the figure was -1.77% (inactive).
For `CCOC(=O)c1cc2cc(-c3c(C(=O)OCC)oc4cc(O)cc(O)c4c3=O)ccc2o1`, the activation is -3.39% (inactive).
With `O=C(CSc1nc2ccccc2c(=O)n1-c1ccccc1F)N1CCOCC1` the figure was -2.52% (inactive); with `O=C(Cn1ncc2c3ccccc3n(Cc3ccccc3)c2c1=O)NCc1ccccn1`, -0.48% (inactive).
With `CC(=O)OCCN1CCCC12CCC(c1ccccc1)CC2` (stereo not given) the figure was -0.56% (inactive); with `O=C(Nc1ccccc1C(F)(F)F)c1cc(-c2ccc(O)cc2)on1`, 1.17% (inactive); with `CCCn1c(=O)c2ccccc2n2c(SCC(=O)/C(C#N)=C(\C)N)nnc12`, 9.35% (active).
Take `Cc1ccc(N/C=C/C(=O)c2ccccc2)cc1C`: the activation was 14.5% (active).
Consider `C/C(CC(=O)NC(C)(C)C)=N\NC(=O)c1ccco1`, for which the activation is 8.95% (active).
The same measure for `COC(=O)[C@H](C(C)C)N(CCCc1cn(Cc2ccccc2)nn1)S(=O)(=O)c1ccc(F)cc1Br`: -0.98% (inactive).
In the case of `COc1ccc2oc(N)c(C=O)c(=O)c2c1`, the activation was 0.14% (inactive).
With `CN(C)[C@H]1CCN(c2cccc3c2S(=O)(=O)N2CC[C@H](C2)O3)C1` the figure was 0.57% (inactive); with `O=C(Nc1ccc2c(c1)CCC2)c1ccc(Br)s1`, 9.61% (active).
With `Cc1cc(C(=O)NN=C/C=C/c2ccco2)n[nH]1` the figure was -4.94% (inactive).
On to `O=C(CSc1nnc(COc2ccccc2)n1-c1ccc(Cl)cc1)Nc1ccc2c(c1)OCO2`, for which the activation was -6.63% (inactive).
The same measure for `Cc1ccccc1CN1CCCCC(NC(=O)c2cccc(C#N)c2)C1=O` (stereo not given): -3.87% (inactive); for `COc1ccc(CN(CCN2CCOCC2)C(=O)c2ccc(C)cc2)cc1OC`: -0.94% (inactive).
Turning to `O=S1(=O)c2c(cccc2N2CCCCC2)O[C@H](COCc2ccccc2)CN1C1CC1`, the activation was -5.02% (inactive).
With `O=C(CCCCCn1c(=S)[nH]c2ccsc2c1=O)NC1CCCCC1` the figure was 8.72% (active); with `Cc1ccc(/C=N/NC(=O)COc2ccccc2-c2ccccc2)cc1`, -0.77% (inactive).
For the molecule `Cc1ccccc1C1=N/C(=C/c2cccnc2)C(=O)O1`, the activation is 10.3% (active).
The same measure for `Cc1cc(NS(=O)(=O)c2ccc(NC(=O)CSc3nnc(-c4ccc(C(C)(C)C)cc4)n3Cc3ccco3)cc2)nc(C)n1`: -2% (inactive); for `COc1ccccc1N(CC(=O)Nc1ccc(C(F)(F)F)cc1)S(C)(=O)=O`: -1.17% (inactive).
Take `CCCCCN1CCCCC(NC(=O)C(C)CCC)C1=O` (stereo not given): the activation was -0.09% (inactive).
`Cc1ccc(NC(=O)c2cc3ccccc3o2)cc1`: the activation was 8.36% (active).
With `CCc1c(C)nc2c(-c3ccccc3)c(C)nn2c1Nc1ccc(NC(C)=O)cc1` the figure was -0.14% (inactive); with `Cc1nn(C(C)C(=O)NCCC2=CCCCC2)c(=O)c2nn(-c3ccccc3)c(C)c12` (stereo not given), 0.01% (inactive).
For `Cc1ccc(Cn2cc(CN3[C@@H](CC(C)C)COc4ccc(Cl)cc4S3(=O)=O)nn2)cc1`, the activation is 0.91% (inactive).
`COc1ccc(S[C@]2(C(=O)N(C)C)CC(=O)N(c3ccc(OC)cc3)[C@@H]2c2ccc(OC)cc2)cc1`: the activation is 2.23% (inactive).
Take `COc1ccc(CCNC(=O)CN(c2ccccc2)S(C)(=O)=O)cc1`: the activation was -1.26% (inactive).
Take `COc1ccc(C(=O)OCCN2CCN(C3CN(Cc4cn(Cc5ccccc5F)nn4)S(=O)(=O)C3)CC2)cc1OC` (stereo not given): the activation was -1.26% (inactive).
With `CC(=O)Nc1nc2ncccn2c1-c1ccc(C(F)(F)F)cc1` the figure was -1.69% (inactive); with `CCOC(=O)[C@]12CCCC=C1N(CCCOC)C(=O)[C@@H]2CC(=O)N1CCOCC1`, -2.55% (inactive); with `Cc1ccnc(-n2sc3ccccc3c2=O)n1`, 1.96% (inactive).
As to `CC(=O)OC12CCCN(C1)/C(=C/c1ccncc1)C2` (stereo not given), the activation is -3.2% (inactive).
In the case of `CN(C)CCNC(=O)c1cccc(-c2cnc3c(NC=O)cc(-c4cccc(C(F)(F)F)c4)cn23)c1`, the activation is 21.3% (active).
Consider `COc1cccc(/C=C2\CC3(OC(C)=O)CCCN2C3)c1` (stereo not given), for which the activation was 1.54% (inactive).
For `CCCCn1c(N)c(N(CC(C)C)C(=O)c2cccc(S(=O)(=O)N3CC(C)OC(C)C3)c2)c(=O)[nH]c1=O` (stereo not given), the activation was -0.77% (inactive).
The same measure for `CC(C)CNS(=O)(=O)CC1NCCc2ccccc21` (stereo not given): -3.17% (inactive); for `CCCCNC(=O)C[C@H]1C(=O)N(Cc2ccc(OC)cc2)C2=CCCC[C@@]21C(=O)OCC`: -1.43% (inactive).
With `Cc1ccc2nnn(Cc3cccc(C(C)(C)C)c3O)c2c1`, the activation is -2.51% (inactive).
The same measure for `Cc1ccccc1NC(=O)c1cc(S(=O)(=O)N2CCOCC2)cs1`: -0.28% (inactive).
Take `COc1cccc(-c2nc3cc(C)ccc3o2)c1`: the activation is 7.97% (active).
`COc1ccccc1OCC(=O)OCc1cc(-c2ccco2)on1`: the activation is 1.73% (inactive).
Turning to `CCOC(=O)c1sc(/N=C/Nc2nc(C)c(C(=O)OCC)s2)nc1C`, the activation is -0.22% (inactive).
Consider `COc1ccccc1CCNC(=O)C1CCN(c2nc(C)cc(C)n2)CC1`, for which the activation is -2.87% (inactive).
In the case of `CCC(c1nc2ccccc2[nH]1)n1c(=O)c(-c2cccs2)nc2ccccc21` (stereo not given), the activation was -3.44% (inactive).
Turning to `CCOc1cc(NC(=S)NCCCOC)c(OCC)cc1NC(=O)c1ccco1`, the activation is 9.88% (active).
With `COc1ccccc1C(=O)NC1CCCCN(C(C)C)C1=O` (stereo not given) the figure was -0.79% (inactive); with `C=CCC(NCCCO)c1cccc(OC)c1OC` (stereo not given), 2.11% (inactive); with `O=C(CSc1nc2ccccc2n1Cc1ccccc1)NNC(=S)Nc1ccccc1`, 4.3% (inactive).
For the molecule `CC(NC(=S)Nc1ccc(OC(F)F)cc1)c1ccc(F)cc1` (stereo not given), the activation was -2.75% (inactive).
The same measure for `CCc1nn(-c2cc(Oc3cccc4ccccc34)nc(-c3ccccc3)n2)c(N)c1C#N`: 0.3% (inactive); for `CC(C)(COC(=O)Nc1ccccc1)COC(=O)Nc1ccccc1`: -1.85% (inactive); for `c1ccc2cc3c(NCCN4CCOCC4)ccnc3cc2c1`: 15.8% (active).
With `Cn1c(Cc2cccs2)nnc1SCC(=O)Nc1ccccc1` the figure was 4.18% (inactive); with `COc1ccc(-c2cc(C3CCN(c4ncccc4[N+](=O)[O-])CC3)[nH]n2)cc1`, -2.21% (inactive).
The same measure for `COC(=O)C1=C(C)N(Cc2ccc(F)cc2)C(=S)NC1c1cccc(Cl)c1` (stereo not given): -3.14% (inactive); for `O=C(CN1CCCc2ccccc21)NCc1ccc(F)cc1`: 4.7% (inactive); for `O=C1Cc2cc(S(=O)(=O)Nc3cccc(F)c3)ccc2N1`: 9.16% (active).
With `CCS(=O)(=O)Nc1cc(C(=O)OC)ccc1C(=O)OC`, the activation is -0.18% (inactive).
Take `Cc1cccc(C)c1NC(=S)N(Cc1cccnc1)Cc1ccccc1Cl`: the activation was -5.44% (inactive).
The same measure for `O=C(OC12CCCN(C1)/C(=C/c1cccnc1)C2)C1CCCC1` (stereo not given): -1.64% (inactive).
For the molecule `CCC(C)Sc1nc(C)nc2c1c(=O)n(C)c(=O)n2C` (stereo not given), the activation was -1.47% (inactive).
For the molecule `CC1(C)CC(=O)C=C(NCCN2CCNCC2)C1`, the activation was -1.09% (inactive).
Consider `COCC(C)n1c(SCc2ccc(C(=O)OC)o2)nc2ccccc2c1=O` (stereo not given), for which the activation is 9.35% (active).
Take `Cc1cc2oc3ccc(NCCC4CCCN4C)cc3c(=O)c2cc1C` (stereo not given): the activation was 8.67% (active).
Regarding `COc1ccc2c(c1)CN1CN(CCc3ccccc3)S(=O)(=O)CC21` (stereo not given), the activation is 5.9% (inactive).
With `COc1cccc(Cn2cc(COC(=O)Nc3ccc(F)cc3)nn2)c1` the figure was -0.28% (inactive).
With `CN(C)Cc1cn(-c2ccc(-c3noc4c3C(=O)N(CC(=O)N3CCOCC3)CC4)cc2)nn1` the figure was -2.05% (inactive); with `Cc1ccc(Nc2nc(Cl)c(C=O)s2)cc1`, 8.44% (active); with `COC(=O)Cc1ccc(OC(=O)C2CCN(S(=O)(=O)c3ccc(OC)c(OC)c3)CC2)cc1`, -1.69% (inactive).
Take `Clc1ccc(Nc2ccc3ccccc3n2)cc1`: the activation is 5.05% (inactive).
For `Cc1c(C=O)n(C)n(-c2ccccc2)c1=O`, the activation is 1.03% (inactive).
As for `Cc1cc(C)c2nc(NC(=O)C3CCCO3)sc2c1` (stereo not given), the activation is 7.96% (active).
`O=C(C[C@H]1CC[C@@H](NC(=O)c2ccncc2)[C@@H](CO)O1)NCC1CC1`: the activation was -1.73% (inactive).
As to `COc1ccc(CN2C/C(=C/c3ccccc3)N3C(=O)C[C@@H](c4ccccc4)N=C23)c(OC)c1`, the activation was -4.07% (inactive).
As to `CCCC[C@H]1C2CC(OC(=O)NCc3ccccc3)C(C2)[C@H]2CCCCN21` (stereo not given in full), the activation is -0.93% (inactive).
As to `O=C(CC1CCCCC1)NCc1ccccc1`, the activation was 2.93% (inactive).
For `C[C@H]1CN([C@@H](C)CO)C(=O)Cc2cc(NS(C)(=O)=O)ccc2O[C@@H]1CN(C)CC1CC1`, the activation is 0.45% (inactive).
As to `COC(=O)c1ccc(NCc2cc(O)ccc2O)cc1`, the activation is 8.39% (active).
Take `COc1ccnc(NC(=S)N2CCN(c3ncc(C(F)(F)F)cc3Cl)CC2)c1`: the activation is -3.61% (inactive).
As for `Cn1nc(C(F)(F)F)c2cc(NC(=O)OCC(C)(C)C)sc21`, the activation was 7.24% (inactive).
